A selection: hits, their analogues and other compounds. The true share with any hit is near 10%.
Luciferase inh – inhibitors of firefly (Photinus pyralis) luciferase | purified P. pyralis luciferase, luminescence, biochemical | 2.5% of 76,000 active | AID 1347043 | Potency, µM (top dose mostly 115 µM), usual class: inhibitors; further: on the % scale 0 is the no-effect control and ±100 the full control effect; nearly all actives have a fitted effect of over 65% in size
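Luminescence read by CCD imager after adding enzyme (10nM final) to wells holding compound, titrated in qHTS. Substrates 10uM each D-luciferin and ATP; buffer 50mM Tris acetate pH 7.5, 10mM Mg acetate, Tween-20, BSA.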
HEK293 tox – HEK 293 cell cytotoxicity | AID 1345083 | Potency, µM (highest dose often 115 µM), for inactives: top-dose activity change, negative = cytotoxicity, hits mostly inhibitors | 6.6% of 94,000 active | HEK 293 viability, ATP luminescence (CellTiter-Glo), 48-72 h; further: on the % scale 0 is the no-effect control and ±100 the full control effect; nearly all actives have a fitted effect of over 60% in size
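CellTiter-Glo luminescence (cellular ATP) was read after 48 or 72 hr of compound exposure at 37 degree Celsius. Cells were HEK 293 plated at 250 cells/well.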
3T3 cytotox – kills NIH 3T3 cells; AID 1345082; Potency, µM (titrated, usually from 96.7 µM), for the others: at the top dose activity change, negative = cytotoxicity, most hits filed as inhibitors; NIH 3T3 viability, CellTiter-Glo ATP luminescence, 48-72 h; 4.3% of 94,000 active; further: on the % scale 0 is the no-effect control and ±100 the full control effect; nearly all actives have a fitted effect of over 55% in size
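First NIH 3T3 cells are plated at 400 cells/well; next compound is pinned in; then plates incubate 48 or 72 hr at 37 °C; finally CellTiter-Glo is added and luminescence read after 10 min.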
hNpr1 antagonist – human Npr1 receptor antagonism | HEK293 hNpr1 GloSensor cGMP, ANP-stimulated luminescence | Potency, µM (doses to about 46.3 µM), for inactives: at the top dose activity change, negative = inhibition, most hits filed as inhibitors | AID 1347048 | 1.6% of 76,000 active | P16066; calls by dose curve; further: on the % scale 0 is the no-effect control and ±100 the full control effect; nearly all actives have a fitted effect of over 60% in size
Target sequence (P16066 whole entry, looked up): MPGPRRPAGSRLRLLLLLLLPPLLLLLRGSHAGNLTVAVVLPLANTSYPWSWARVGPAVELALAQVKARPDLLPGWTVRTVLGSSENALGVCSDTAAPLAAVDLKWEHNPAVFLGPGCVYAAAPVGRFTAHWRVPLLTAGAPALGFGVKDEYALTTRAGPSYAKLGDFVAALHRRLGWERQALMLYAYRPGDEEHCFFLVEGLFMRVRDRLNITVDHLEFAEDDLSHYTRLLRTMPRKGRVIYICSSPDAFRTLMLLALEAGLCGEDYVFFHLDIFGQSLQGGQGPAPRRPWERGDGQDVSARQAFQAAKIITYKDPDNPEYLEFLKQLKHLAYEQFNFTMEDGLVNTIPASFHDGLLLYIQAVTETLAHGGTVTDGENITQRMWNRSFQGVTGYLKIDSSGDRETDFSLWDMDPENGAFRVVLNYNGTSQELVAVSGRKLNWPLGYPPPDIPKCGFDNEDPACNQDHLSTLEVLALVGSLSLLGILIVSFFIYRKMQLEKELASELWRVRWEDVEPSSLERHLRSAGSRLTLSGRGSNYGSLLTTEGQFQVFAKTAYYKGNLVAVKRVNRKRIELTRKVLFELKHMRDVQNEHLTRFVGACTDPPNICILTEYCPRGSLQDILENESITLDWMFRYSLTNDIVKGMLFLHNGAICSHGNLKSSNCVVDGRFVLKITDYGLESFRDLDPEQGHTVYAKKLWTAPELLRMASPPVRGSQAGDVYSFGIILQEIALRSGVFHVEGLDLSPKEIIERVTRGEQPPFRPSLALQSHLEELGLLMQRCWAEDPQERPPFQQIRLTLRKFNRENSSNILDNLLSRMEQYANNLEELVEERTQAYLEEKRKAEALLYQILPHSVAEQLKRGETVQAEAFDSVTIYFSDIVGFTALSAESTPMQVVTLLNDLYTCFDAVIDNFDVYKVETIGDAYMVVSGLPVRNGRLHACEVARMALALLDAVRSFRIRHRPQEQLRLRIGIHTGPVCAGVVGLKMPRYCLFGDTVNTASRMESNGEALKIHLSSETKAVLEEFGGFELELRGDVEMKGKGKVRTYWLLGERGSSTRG
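Compound pre-incubated 30 min at room temperature on GloSensor-loaded HEK293 cells stably carrying hNpr1 and the pGS-40F cGMP biosensor. Stimulation uses hNppA at 0.1 nM final; luminescence is taken at baseline and 20 min post-agonist.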
GPT2 inh – GPT2 alanine aminotransferase inhibition; Recombinant GPT2, coupled pyruvate oxidase/HRP Amplex Red fluorescence; 0.25% of 100,000 active; AID 1671188; Potency, µM (top dose mostly 57.7 µM), without a hit: top-dose activity change, negative = inhibition, hits mostly inhibitors; Q8TD30; further: on the % scale 0 is the no-effect control and ±100 the full control effect; nearly all actives have a fitted effect of over 60% in size
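Fluorescence of coupled pyruvate oxidase/HRP/Amplex Red system (50uM Amplex, 30 min, dark) reports pyruvate formed by GPT2. Enzyme reaction: 10ng/uL GPT2, 2mM L-alanine, 250uM a-KG, 30 min room temperature, pH 7.5; 50uM AOA control.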
NPR1 antag cnf – confirmation of human Npr1 natriuretic peptide receptor antagonists; shares compounds with hNpr1 antagonist; Potency, µM (top dose mostly 57.6 µM), inactives show top-dose activity change, negative = inhibition, usual class: inhibitors; AID 1347044; HEK293 hNpr1 cGMP GloSensor luminescence, ANP-stimulated; 76% of 1,400 active; calls by dose curve; further: nearly all actives have a fitted effect of over 70% in size
NPR2 antag – selectivity test of Npr1 antagonists against human Npr2; Potency, µM (titrated, usually from 57.6 µM), without a hit: top-dose activity change, negative = inhibition, hits mostly inhibitors; HEK293 hNpr2 GloSensor cGMP luminescence, CNP-stimulated; shares compounds with hNpr1 antagonist; 67% of 1,400 active; calls by dose curve; further: nearly all actives have a fitted effect of over 70% in size
FLuc counter – inhibits firefly luciferase, false Npr1 antagonist flag; shares compounds with hNpr1 antagonist; purified FLuc enzyme, luminescence, Km substrate; Potency, µM (top dose mostly 57.6 µM), without a hit: top-dose activity change, negative = inhibition, usual class: inhibitors; 0.7% of 1,400 active; further: 0% is about no effect
GloSensor ctrl – reduces cGMP signal in GloSensor control cells | 69% of 1,400 active | Potency, µM (series often up to 57.6 µM), inactives show at the highest dose activity change, negative = inhibition, most hits filed as inhibitors | HEK293 GloSensor cGMP, SNP-stimulated, luminescence | shares compounds with hNpr1 antagonist | AID 1347051; calls by dose curve; further: on the % scale 0 is the no-effect control and ±100 the full control effect; nearly all actives have a fitted effect of over 70% in size
Starred values were filed as active, the others as inactive; i = inactive; ? = inconclusive; · = no result given; [ ] = remark or other dose. Unless noted, the call rests on the fitted dose curve; in most records, active means well fitted curve in the direction sought with a large enough effect; inconclusive means small, poorly fitted or top-dose-only effect, or another doubt; inactive means no such curve, though single readings can be large; an effect the other way counts as inactive or inconclusive. Potency means the concentration at half of the fitted maximal effect.

SMILES	Luciferase inh	HEK293 tox	3T3 cytotox	hNpr1 antagonist	GPT2 inh	NPR1 antag cnf	NPR2 antag	FLuc counter	GloSensor ctrl
CC[C@H]1CN2CC[C@H]1C[C@@H]2CN(Cc1cccs1)Cc1cccs1	i	45µM*	45µM*	?	-4%[88.5 µM]	?	?	3%[86.2 µM]	4%[86.2 µM]
O=C(C1CCCCC1)N1[C@H]2CC[C@@H]1c1cnc(-c3ccc(F)cc3)nc1C2	i	-34%	-30%	6.3µM*	-14%	9.7µM*	11µM*	5%	9.7µM*
Cn1cccc1C(=O)N1[C@H]2CC[C@@H]1c1cnc(-c3ccc(F)cc3)nc1C2	i	16µM*	?	10µM*	i	12µM*	15µM*	2%	14µM*
COc1ccc(C2(C(=O)N3CCC4(CC3)c3nccn3-c3ccccc3CN4C)CC2)cc1	i	?	-15%	8.9µM*	i	17µM*	5.4µM*	2%	7%
CCC(CC)c1cc([C@H]2CN3CC[C@H]2C[C@@H]3CNS(=O)(=O)c2cccs2)nc(-c2ccncc2)n1	i	?	20µM*	14µM*	i	22µM*	11µM*	5%	-15%
O=C(CC1CCCC1)N1[C@H]2CC[C@@H]1c1cnc(-c3ccccc3)nc1C2	i	?	-27%	5.6µM*	-1%	11µM*	12µM*	2%	11µM*
CCCCC1CN2CCCC2CN1 (stereo not drawn)	·	i	i	·	-16%[88.5 µM]	·	·	·	·
CN1C[C@@H]2CN(c3ccc(-c4ccccc4)nn3)C[C@@H]2C1	·	·	·	·	-1%	·	·	·	·
O=C(c1ccncc1)N1CC2CCC(C1)N2Cc1cccc(Cl)c1	·	-4%	-2%	·	i	·	·	·	·
CC[C@H]1CN2CC[C@H]1C[C@@H]2CNS(=O)(=O)c1cccs1	i	-1%[172 µM]	1%[174 µM]	0%[70.6 µM]	2%[88.5 µM]	·	·	·	·
O=C(C1CCC1)N1[C@H]2CC[C@@H]1c1cnc(-c3ccc(F)cc3)nc1C2	i	?	-43%	18µM*	i	19µM*	19µM*	1%	15µM*
Cc1cc(C(=O)N2[C@H]3CC[C@@H]2c2cnc(-c4ccc(F)cc4)nc2C3)n[nH]1	i	?	?	13µM*	1%	24µM*	24µM*	-2%	24µM*
O=C(c1ccsc1)N1[C@H]2CC[C@@H]1c1cnc(-c3ccccc3)nc1C2	i	-29%	-22%	?	i	·	·	·	·
Cc1cccc(OCC(=O)N2[C@H]3CC[C@@H]2c2cnc(-c4ccc(F)cc4)nc2C3)c1	i	?	?	?	i	?	?	4%	?
COCCn1c(C)cc(C(=O)N2[C@H]3CC[C@@H]2c2cnc(-c4ccc(F)cc4)nc2C3)c1C	i	25µM*	?	11µM*	-10%	12µM*	15µM*	1%	14µM*
CCOCC(=O)N1CCC2(CC1)c1nccn1-c1ccccc1CN2CC(C)C	i	?	i	-4%	3%	·	·	·	·

Source: PubChem
